# Reference: PubChem BioAssay (NCI)
# “And” between values parts separate entries of the source, which are not always exact repeats. Identical values can stand only once. Compounds without any hit were thinned out: in the full panel of roughly 79,000, 15% have a hit. Unmarked numbers belong to inactive results. The source made the active and inactive calls. No stated cut-off is given here; in the data, active means growth inhibition above about 70%; inactive means the rest.
# Assays:
# [1] = NCI Yeast Anticancer Drug Screen. Data for the wt1 strain (AID 149);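 further: 0% = growth of vehicle-treated wt1 cultures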; conditions: S. cerevisiae wt1 strain (SPY 50644) growth inhibition, hits give high values
# How it was run: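 wt1 yeast, compound-treated; % growth inhibition vs vehicle control.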
# [2] = NCI Yeast Anticancer Drug Screen. Data for the rad50EPP+ strain (AID 151);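 further: 0% = growth of vehicle-treated control cultures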; conditions: S. cerevisiae rad50 mutant strain, hits give high values
# How it was run: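 Measured: growth inhibition of rad50EPP+ yeast. Reference: vehicle-treated controls. Screen uses strains with defined genetic alterations in DNA damage repair or cell cycle control.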
# [3] = NCI Yeast Anticancer Drug Screen. Data for the mgt1 strain (AID 153); conditions: S. cerevisiae mgt1 mutant growth inhibition, hits give high values
# How it was run: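 Compounds were applied to mgt1 mutant yeast, and growth was then compared against vehicle-treated control cultures to give percent inhibition.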
# [4] = NCI Yeast Anticancer Drug Screen. Data for the rad50 strain (AID 155);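 further: 0% = growth of vehicle-only cultures of the same strain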; conditions: S. cerevisiae rad50 strain growth inhibition, hits give high values
# How it was run: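 Genetically altered yeast (DNA repair pathway); compound treatment; growth inhibition vs vehicle ctrl.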
# [5] = NCI Yeast Anticancer Drug Screen. Data for the mec2-1 strain (AID 157); conditions: S. cerevisiae mec2-1 strain, hits give high values
# How it was run: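 Compounds were applied to mec2-1 yeast cells. Their growth was then compared with that of vehicle-treated cultures to give growth inhibition.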
# [6] = NCI Yeast Anticancer Drug Screen. Data for the rad14 strain (AID 159);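 further: 0% = growth of vehicle-treated control cultures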; conditions: S. cerevisiae rad14 strain growth inhibition, hits give high values
# How it was run: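 Test compounds were applied to a repair-deficient yeast strain. Its growth was then compared with that of cultures given vehicle alone, and inhibition was expressed relative to those controls.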
# [7] = NCI Yeast Anticancer Drug Screen. Data for the sgs1 mgt1 strain (AID 161);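 further: 0% = growth of cultures given vehicle only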; conditions: S. cerevisiae sgs1 mgt1 strain, hits give high values
# How it was run: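 Yeast cells carrying a defined DNA-repair defect were exposed to test compounds. Growth inhibition was measured relative to vehicle-treated controls.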
# [8] = NCI Yeast Anticancer Drug Screen. Data for the cln2 rad14 strain (AID 165);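 further: 0% = growth equal to vehicle treated cultures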; conditions: S. cerevisiae cln2 rad14 strain, hits give high values
# How it was run: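 Strain: cln2 rad14 yeast, altered in cell cycle control and DNA damage repair. Read-out: growth inhibition vs vehicle.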
# [9] = NCI Yeast Anticancer Drug Screen. Data for the bub3 strain (AID 167); conditions: S. cerevisiae bub3 mutant strain, hits give high values
# How it was run: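 Yeast carrying a defined mutation is treated with each compound, and growth is compared with that of vehicle-exposed cells to give inhibition.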
# [10] = NCI Yeast Anticancer Drug Screen. Data for the wt2 strain (AID 169);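 further: 0% = growth of vehicle-treated yeast cultures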; conditions: S. cerevisiae wt2 strain growth inhibition, hits give high values
# How it was run: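 Growth of compound-treated yeast is measured and expressed as inhibition relative to vehicle-only controls.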
# [11] = NCI Yeast Anticancer Drug Screen. Data for the sgs1 strain (AID 173);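 further: 0% = growth of vehicle-only control cultures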; conditions: S. cerevisiae sgs1 mutant, hits give high values
# How it was run: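 Strain with an altered DNA repair or cell cycle pathway exposed to compound. Growth then measured. Value = inhibition versus vehicle control.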
# [12] = NCI Yeast Anticancer Drug Screen. Data for the mlh1 rad18 strain (AID 175); conditions: S. cerevisiae mlh1 rad18 strain growth inhibition, hits give high values
# How it was run: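 A repair-deficient yeast strain is exposed to test compound, and growth is scored relative to vehicle-treated controls.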
# [13] = NCI Yeast Anticancer Drug Screen. Data for the rad18 strain (AID 177); conditions: S. cerevisiae rad18 mutant growth inhibition, hits give high values
# How it was run: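 DNA-repair-defective yeast; compound treatment; growth inhibition scored against vehicle.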
# [14] = at 5.0 µM (retest, dose inferred, filed as 0.5)
# [15] = at 50.0 µM (retest, dose inferred, filed as 5.0)
smiles,measurement,setting,value
OC(c1ccc(Br)cc1)C(Cl)(Cl)Cl (stereo not drawn),growth inhibition,[1]; at 1.2 µM,-13%
same,growth inhibition,[1]; at 3.7 µM,-11%
same,growth inhibition,[1]; at 11.0 µM,-1%
same,growth inhibition,[1]; at 33.0 µM,89% (active)
same,growth inhibition,[1]; at 100.0 µM,99% (active)
same,growth inhibition,[2]; at 1.2 µM,4%
same,growth inhibition,[2]; at 3.7 µM,3%
same,growth inhibition,[2]; at 11.0 µM,4%
same,growth inhibition,[2]; at 33.0 µM,38%
same,growth inhibition,[2]; at 100.0 µM,95% (active)
same,growth inhibition,[3]; at 1.2 µM,20%
same,growth inhibition,[3]; at 3.7 µM,-1%
same,growth inhibition,[3]; at 11.0 µM,5%
same,growth inhibition,[3]; at 33.0 µM,89% (active)
same,growth inhibition,[3]; at 100.0 µM,100% (active)
same,growth inhibition,[4]; at 1.2 µM,16%
same,growth inhibition,[4]; at 3.7 µM,14%
same,growth inhibition,[4]; [14],71% (active)
same,growth inhibition,[4]; at 11.0 µM,21%
same,growth inhibition,[4]; at 33.0 µM,84% (active)
same,growth inhibition,[4]; [15],99% (active)
same,growth inhibition,[4]; at 50.0 µM,81.2% (active)
same,growth inhibition,[4]; at 100.0 µM,97% (active)
same,growth inhibition,[5]; at 1.2 µM,-19%
same,growth inhibition,[5]; at 3.7 µM,-19%
same,growth inhibition,[5]; [14],89% (active)
same,growth inhibition,[5]; at 11.0 µM,-1%
same,growth inhibition,[5]; at 33.0 µM,92% (active)
same,growth inhibition,[5]; [15],99% (active)
same,growth inhibition,[5]; at 50.0 µM,86.8% (active)
same,growth inhibition,[5]; at 100.0 µM,99% (active)
same,growth inhibition,[6]; at 1.2 µM,-23%
same,growth inhibition,[6]; at 3.7 µM,-16%
same,growth inhibition,[6]; at 11.0 µM,-7%
same,growth inhibition,[6]; at 33.0 µM,84% (active)
same,growth inhibition,[6]; at 100.0 µM,98% (active)
same,growth inhibition,[7]; [14],3%
same,growth inhibition,[7]; [15],97% (active)
same,growth inhibition,[7]; at 50.0 µM,84.5% (active)
same,growth inhibition,[8]; [14],68%
same,growth inhibition,[8]; [15],98% (active)
same,growth inhibition,[8]; at 50.0 µM,80.8% (active)
same,growth inhibition,[9]; at 1.2 µM,-17%
same,growth inhibition,[9]; at 3.7 µM,15%
same,growth inhibition,[9]; [14],-15%
same,growth inhibition,[9]; at 11.0 µM,3%
same,growth inhibition,[9]; at 33.0 µM,91% (active)
same,growth inhibition,[9]; [15],97% (active)
same,growth inhibition,[9]; at 50.0 µM,81.7% (active)
same,growth inhibition,[9]; at 100.0 µM,99% (active)
same,growth inhibition,[10]; at 1.2 µM,-17%
same,growth inhibition,[10]; at 3.7 µM,-15%
same,growth inhibition,[10]; at 11.0 µM,-21%
same,growth inhibition,[10]; at 33.0 µM,78% (active)
same,growth inhibition,[10]; at 100.0 µM,98% (active)
same,growth inhibition,[11]; at 1.2 µM,11%
same,growth inhibition,[11]; at 3.7 µM,5%
same,growth inhibition,[11]; at 11.0 µM,14%
same,growth inhibition,[11]; at 33.0 µM,84% (active)
same,growth inhibition,[11]; at 100.0 µM,98% (active)
same,growth inhibition,[12]; [14],62%
same,growth inhibition,[12]; [15],99% (active)
same,growth inhibition,[12]; at 50.0 µM,76.2% (active)
same,growth inhibition,[13]; at 1.2 µM,4%
same,growth inhibition,[13]; at 3.7 µM,4%
same,growth inhibition,[13]; at 11.0 µM,32%
same,growth inhibition,[13]; at 33.0 µM,90% (active)
same,growth inhibition,[13]; at 100.0 µM,98% (active)
BrCC[N+]12CC[N+](CCBr)(CC1)C2,growth inhibition,[1]; at 1.2 µM,1%
same,growth inhibition,[1]; at 3.7 µM,6%
same,growth inhibition,[1]; at 11.0 µM,14%
same,growth inhibition,[1]; at 33.0 µM,82% (active)
same,growth inhibition,[1]; at 100.0 µM,94% (active)
same,growth inhibition,[2]; at 1.2 µM,9%
same,growth inhibition,[2]; at 3.7 µM,14%
same,growth inhibition,[2]; at 11.0 µM,12%
same,growth inhibition,[2]; at 33.0 µM,81% (active)
same,growth inhibition,[2]; at 100.0 µM,92% (active)
same,growth inhibition,[3]; at 1.2 µM,12%
same,growth inhibition,[3]; at 3.7 µM,-2%
same,growth inhibition,[3]; at 11.0 µM,42%
same,growth inhibition,[3]; at 33.0 µM,88% (active)
same,growth inhibition,[3]; at 100.0 µM,96% (active)
same,growth inhibition,[4]; at 1.2 µM,14%
same,growth inhibition,[4]; at 3.7 µM,20%
same,growth inhibition,[4]; [14],40% and 27%
same,growth inhibition,[4]; at 11.0 µM,55%
same,growth inhibition,[4]; at 33.0 µM,87% (active)
same,growth inhibition,[4]; [15],94% (active) and 89% (active)
same,growth inhibition,[4]; at 50.0 µM,86.7% (active) and 86.5% (active)
same,growth inhibition,[4]; at 100.0 µM,93% (active)
same,growth inhibition,[5]; at 1.2 µM,-4%
same,growth inhibition,[5]; at 3.7 µM,5%
same,growth inhibition,[5]; [14],43% and 1%
same,growth inhibition,[5]; at 11.0 µM,29%
same,growth inhibition,[5]; at 33.0 µM,87% (active)
same,growth inhibition,[5]; [15],98% (active) and 94% (active)
same,growth inhibition,[5]; at 50.0 µM,92.2% (active) and 89.9% (active)
